{"source": "PubChem BioAssay (EPA / NIEHS)", "note": "The source made the active and inactive calls. How the source made its calls: active means hit-call score of the fitted dose curve at least 0.9, where 1 is the maximum; inactive means score below 0.9.", "data": [{"read-out": "Intercellular Adhesion Molecule 1 (ICAM1), ICAM1 (gene 3383)", "experiment": "LTEA_HepaRG_ICAM1: Life Technologies and Expression Analysis (LTEA) Assay for Intercellular Adhesion Molecule 1 (ICAM1) using HepaRG (AID 2283507)", "settings": "mRNA level, 48 h; actives raise or lower the signal", "summary_of_the_method": "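Differentiated HepaRG cells in serum-free induction medium were exposed in duplicate for 48 h to eight half-log concentrations up to 100 uM in 0.5% DMSO. Transcript levels were measured by qRT-PCR normalized to ACTB, GAPDH and POLR2A; bidirectional fits relative to DMSO.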", "values": [{"smiles": "Cc1c(COC(=O)[C@@H]2[C@H](/C=C(\\Cl)C(F)(F)F)C2(C)C)cccc1-c1ccccc1", "outcome": "inactive"}, {"smiles": "Nc1c(Cl)c(Cl)nc(C(=O)O)c1Cl", "outcome": "inactive"}, {"smiles": "CC(C)NC(=O)N1CC(=O)N(c2cc(Cl)cc(Cl)c2)C1=O", "outcome": "inactive"}, {"smiles": "Cn1c(-c2ccccc2)cc(-c2ccccc2)[n+]1C", "outcome": "inactive"}, {"smiles": "COC(=O)c1c(C(F)F)nc(C(F)(F)F)c(C2=NCCS2)c1CC(C)C", "outcome": "inactive"}, {"smiles": "Clc1nc(Cl)nc(Nc2ccccc2Cl)n1", "outcome": "inactive"}, {"smiles": "COc1cc(OC)nc(NC(=O)NS(=O)(=O)c2ncccc2OCC(F)(F)F)n1", "outcome": "inactive"}, {"smiles": "Cc1cc(C)nc(Nc2ccccc2)n1", "outcome": "inactive"}, {"smiles": "O=c1n(Cl)c(=O)n(Cl)c(=O)n1Cl", "outcome": "inactive"}, {"smiles": "CSC(=O)c1c(C(F)F)nc(C(F)(F)F)c(C(=O)SC)c1CC(C)C", "outcome": "inactive"}, {"smiles": "C=C(C)CN(CC)c1c([N+](=O)[O-])cc(C(F)(F)F)cc1[N+](=O)[O-]", "outcome": "inactive"}, {"smiles": "CCOc1cc(C(C)(C)C)ccc1C1COC(c2c(F)cccc2F)=N1", "note": "(configuration not stated)", "outcome": "inactive"}, {"smiles": "O=C(Nc1ccccc1-c1ccc(Cl)cc1)c1cccnc1Cl", "outcome": "inactive"}, {"smiles": "COP(=O)(OC)O/C(C)=C/C(=O)N(C)C", "outcome": "inactive"}, {"smiles": "CC(C)Nc1nc(Cl)nc(NC(C)C)n1", "outcome": "inactive"}, {"smiles": "COP(=S)(OC)Oc1ccc([N+](=O)[O-])c(C)c1", "outcome": "inactive"}, {"smiles": "COP(=S)(OC)SCn1nnc2ccccc2c1=O", "outcome": "inactive"}, {"smiles": "C=CCOC(=O)C(C)(C)OC(=O)c1cc(-n2c(=O)cc(C(F)(F)F)n(C)c2=O)ccc1Cl", "outcome": "inactive"}, {"smiles": "CNC(=O)N(C)c1nnc(C(C)(C)C)s1", "outcome": "inactive"}, {"smiles": "CCSC(=O)N1CCCCCC1", "outcome": "inactive"}, {"smiles": "CC(C)C1(C)N=C(c2ncccc2C(=O)O)NC1=O", "note": "(configuration not stated)", "outcome": "inactive"}, {"smiles": "Nc1cnn(-c2ccccc2)c(=O)c1Cl", "outcome": "inactive"}, {"smiles": "CC(C)N1C(=O)N(c2ccccc2)CSC1=NC(C)(C)C", "AC50": "74.6 µM (active)"}, {"smiles": "COC(=O)NS(=O)(=O)c1ccc(N)cc1", "outcome": "inactive"}, {"smiles": "Nc1c(Cl)c(F)nc(OCC(=O)O)c1Cl", "outcome": "inactive"}, {"smiles": "Clc1cccc(C(Cl)(Cl)Cl)n1", "outcome": "inactive"}, {"smiles": "Cc1cnc(C2=NC(C)(C(C)C)C(=O)N2)c(C(=O)O)c1", "note": "(configuration not stated)", "outcome": "inactive"}, {"smiles": "CS(=O)(=O)c1ccc(C(=O)C2C(=O)CCCC2=O)c([N+](=O)[O-])c1", "outcome": "inactive"}, {"smiles": "O=C(O)c1c(Cl)ccc2cc(Cl)cnc12", "outcome": "inactive"}, {"smiles": "COC(=O)NC(=S)Nc1ccccc1NC(=S)NC(=O)OC", "outcome": "inactive"}, {"smiles": "CNC(=O)Oc1cccc2ccccc12", "outcome": "inactive"}, {"smiles": "COC(=O)N(C(=O)N1CO[C@@]2(C(=O)OC)Cc3cc(Cl)ccc3C2=N1)c1ccc(OC(F)(F)F)cc1", "outcome": "inactive"}, {"smiles": "CC(C)Oc1cccc(NC(=O)c2ccccc2C(F)(F)F)c1", "outcome": "inactive"}, {"smiles": "CN=C=S", "outcome": "inactive"}, {"smiles": "CCC(C)n1c(=O)[nH]c(C)c(Br)c1=O", "note": "(configuration not stated)", "outcome": "inactive"}, {"smiles": "CO/N=C(/C1=NOCCO1)c1ccccc1Oc1ncnc(Oc2ccccc2Cl)c1F", "AC50": "29.4 µM (active)"}]}, {"read-out": "Insulin-like growth factor-binding protein 1 (IGFBP1), IGFBP1 (gene 3484)", "experiment": "LTEA_HepaRG_IGFBP1: Life Technologies and Expression Analysis (LTEA) Assay for Insulin-like growth factor-binding protein 1 (IGFBP1) using HepaRG (AID 2283508)", "settings": "mRNA level, 48 h; actives raise or lower the signal", "summary_of_the_method": "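Differentiated human HepaRG cells in serum-free induction medium were exposed in duplicate for 48 h to eight concentrations, top 100 uM with half-log dilutions, in 0.5% DMSO. Transcript levels came from qRT-PCR normalised to ACTB, GAPDH and POLR2A, fitted bidirectionally against DMSO.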", "values": [{"smiles": "Cc1c(COC(=O)[C@@H]2[C@H](/C=C(\\Cl)C(F)(F)F)C2(C)C)cccc1-c1ccccc1", "outcome": "inactive"}, {"smiles": "Nc1c(Cl)c(Cl)nc(C(=O)O)c1Cl", "outcome": "inactive"}, {"smiles": "CC(C)NC(=O)N1CC(=O)N(c2cc(Cl)cc(Cl)c2)C1=O", "outcome": "inactive"}, {"smiles": "Cn1c(-c2ccccc2)cc(-c2ccccc2)[n+]1C", "AC50": "50 µM (active)"}, {"smiles": "COC(=O)c1c(C(F)F)nc(C(F)(F)F)c(C2=NCCS2)c1CC(C)C", "outcome": "inactive"}, {"smiles": "Clc1nc(Cl)nc(Nc2ccccc2Cl)n1", "outcome": "inactive"}, {"smiles": "COc1cc(OC)nc(NC(=O)NS(=O)(=O)c2ncccc2OCC(F)(F)F)n1", "outcome": "inactive"}, {"smiles": "Cc1cc(C)nc(Nc2ccccc2)n1", "outcome": "inactive"}, {"smiles": "O=c1n(Cl)c(=O)n(Cl)c(=O)n1Cl", "outcome": "inactive"}, {"smiles": "CSC(=O)c1c(C(F)F)nc(C(F)(F)F)c(C(=O)SC)c1CC(C)C", "AC50": "49.8 µM (active)"}, {"smiles": "C=C(C)CN(CC)c1c([N+](=O)[O-])cc(C(F)(F)F)cc1[N+](=O)[O-]", "outcome": "inactive"}, {"smiles": "CCOc1cc(C(C)(C)C)ccc1C1COC(c2c(F)cccc2F)=N1", "note": "(configuration not stated)", "outcome": "inactive"}, {"smiles": "O=C(Nc1ccccc1-c1ccc(Cl)cc1)c1cccnc1Cl", "outcome": "inactive"}, {"smiles": "COP(=O)(OC)O/C(C)=C/C(=O)N(C)C", "outcome": "inactive"}, {"smiles": "CC(C)Nc1nc(Cl)nc(NC(C)C)n1", "outcome": "inactive"}, {"smiles": "COP(=S)(OC)Oc1ccc([N+](=O)[O-])c(C)c1", "outcome": "inactive"}, {"smiles": "COP(=S)(OC)SCn1nnc2ccccc2c1=O", "outcome": "inactive"}, {"smiles": "C=CCOC(=O)C(C)(C)OC(=O)c1cc(-n2c(=O)cc(C(F)(F)F)n(C)c2=O)ccc1Cl", "outcome": "inactive"}, {"smiles": "CNC(=O)N(C)c1nnc(C(C)(C)C)s1", "outcome": "inactive"}, {"smiles": "CCSC(=O)N1CCCCCC1", "outcome": "inactive"}, {"smiles": "CC(C)C1(C)N=C(c2ncccc2C(=O)O)NC1=O", "note": "(configuration not stated)", "outcome": "inactive"}, {"smiles": "Nc1cnn(-c2ccccc2)c(=O)c1Cl", "outcome": "inactive"}, {"smiles": "CC(C)N1C(=O)N(c2ccccc2)CSC1=NC(C)(C)C", "AC50": "89.1 µM (active)"}, {"smiles": "COC(=O)NS(=O)(=O)c1ccc(N)cc1", "outcome": "inactive"}, {"smiles": "Nc1c(Cl)c(F)nc(OCC(=O)O)c1Cl", "outcome": "inactive"}, {"smiles": "Clc1cccc(C(Cl)(Cl)Cl)n1", "outcome": "inactive"}, {"smiles": "Cc1cnc(C2=NC(C)(C(C)C)C(=O)N2)c(C(=O)O)c1", "note": "(configuration not stated)", "outcome": "inactive"}, {"smiles": "CS(=O)(=O)c1ccc(C(=O)C2C(=O)CCCC2=O)c([N+](=O)[O-])c1", "outcome": "inactive"}, {"smiles": "O=C(O)c1c(Cl)ccc2cc(Cl)cnc12", "outcome": "inactive"}, {"smiles": "COC(=O)NC(=S)Nc1ccccc1NC(=S)NC(=O)OC", "outcome": "inactive"}, {"smiles": "CNC(=O)Oc1cccc2ccccc12", "outcome": "inactive"}, {"smiles": "COC(=O)N(C(=O)N1CO[C@@]2(C(=O)OC)Cc3cc(Cl)ccc3C2=N1)c1ccc(OC(F)(F)F)cc1", "AC50": "40 µM (active)"}, {"smiles": "CC(C)Oc1cccc(NC(=O)c2ccccc2C(F)(F)F)c1", "outcome": "inactive"}, {"smiles": "CN=C=S", "outcome": "inactive"}, {"smiles": "CCC(C)n1c(=O)[nH]c(C)c(Br)c1=O", "note": "(configuration not stated)", "AC50": "18.1 µM (active)"}, {"smiles": "CO/N=C(/C1=NOCCO1)c1ccccc1Oc1ncnc(Oc2ccccc2Cl)c1F", "AC50": "20.3 µM (active)"}]}]}
